# Results taken from the supplement of paper PMC8728848.
# The sample as a whole holds a higher share of the strongest signals than the screen did.
# B1: SP8524D-bot-399-27-399 (Bacteroides ovatus) (protein)
# chain: DAKYDTLDTHAYIEEALSSTSQKVTVQATGESFTTLNVHLSNLSSTDNHYKLVTDQSVLDTYNHINGTGYIMLPKDYYTLPETITVKAGQYAADALSIALKAFSQEMMKSGESYALPVKLVLQDGSISPMENTGTFVILAESIIEFSAPMFVGAPSLKANKFTESPETYSQYTIEVRFQVANTADRDRAVFKNGGDDANFILLRFEDPQSDNENYKAHSLVQIVGRNRLYLNPSNSFKPNEWQHLALVCDGSNYRLYINGVDSGVLSIPTGATTFSDVNWFCLGDDSYSRWGNCKILMSEARIWSVVRSASQIQNNMTQVSPKSVGLEAYWRFNEGQGNVFEDATGKGHTLTTSATPTWIDGILSTDKSTEWK
# Legend:
# Assay in all cases: glycan array binding signal (z-score within array); higher = stronger binding
# Details in all cases: glycan notation: IUPAC condensed, linker removed
# [1] = molecular target: Fuc(a1-2)Gal(b1-3)GlcNAc(b1-3)[Gal(b1-4)GlcNAc(b1-6)]Gal(b1-4)Glc
# How it was run: (§1)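 Glycan array data were curated from 3228 arrays in the Consortium for Functional Glycomics database and kept only where the protein sequence was available. Glycan names were converted to IUPAC-condensed notation, and columns mapping to the same glycan were averaged. The binding signal is a within-array Z-score, averaged across arrays of the same protein sequence at different concentrations or buffers and across linkers. Negative Z-scores can be read as non-binding.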
# [2] = molecular target: Fuc(a1-2)Gal(b1-3)GlcNAc(b1-3)[Neu5Ac(a2-6)Gal(b1-4)GlcNAc(b1-6)]Gal(b1-4)Glc
# How it was run: as §1
# Fuc(a1-2)Gal(b1-4)Glc = molecular target: Fuc(a1-2)Gal(b1-4)Glc
# How it was run: as §1
# [3] = molecular target: Fuc(a1-2)Gal(b1-4)GlcNAc(b1-3)Gal(b1-4)GlcNAc(b1-3)Gal(b1-4)GlcNAc
# How it was run: as §1
# Fuc(a1-2)[Gal(a1-3)]Gal = molecular target: Fuc(a1-2)[Gal(a1-3)]Gal
# How it was run: as §1
# [4] = molecular target: Fuc(a1-2)[Gal(a1-3)]Gal(b1-3)GlcNAc(b1-6)GalNAc
# How it was run: as §1
# [5] = molecular target: Fuc(a1-2)[Gal(a1-3)]Gal(b1-4)GlcNAc(b1-6)GalNAc
# How it was run: as §1
# [6] = molecular target: Fuc(a1-2)[GalNAc(a1-3)]Gal(b1-3)GlcNAc(b1-2)Man(a1-3)[Fuc(a1-2)[GalNAc(a1-3)]Gal(b1-3)GlcNAc(b1-2)Man(a1-6)]Man(b1-4)GlcNAc(b1-4)[Fuc(a1-6)]GlcNAc
# How it was run: as §1
# [7] = molecular target: Fuc(a1-2)[GalNAc(a1-3)]Gal(b1-4)GlcNAc(b1-3)[Fuc(a1-2)[GalNAc(a1-3)]Gal(b1-4)GlcNAc(b1-6)]GalNAc
# How it was run: as §1
# [8] = molecular target: Fuc(a1-3)[GalNAc(b1-4)]GlcNAc
# How it was run: as §1
# Fuc(a1-4)GlcNAc = molecular target: Fuc(a1-4)GlcNAc
# How it was run: as §1
# Gal(a1-3)Gal(b1-4)GlcNAc = molecular target: Gal(a1-3)Gal(b1-4)GlcNAc
# How it was run: as §1
# [9] = molecular target: Gal(a1-3)[Gal(a1-4)]Gal(b1-4)GlcNAc
# How it was run: as §1
# [10] = molecular target: Gal(b1-3)GlcNAc(b1-3)Gal(b1-4)Glc
# How it was run: as §1
# [11] = molecular target: Gal(b1-3)GlcNAc(b1-3)Gal(b1-4)[Fuc(a1-3)]GlcNAc
# How it was run: as §1
# [12] = molecular target: Gal(b1-3)[Fuc(a1-4)]GlcNAc(b1-2)Man
# How it was run: as §1
# [13] = molecular target: Gal(b1-3)[GlcNAc(b1-6)]GalNAc
# How it was run: as §1
# [14] = molecular target: Gal(b1-4)GalNAc(a1-3)[Fuc(a1-2)]Gal(b1-4)GlcNAc
# How it was run: as §1
# [15] = molecular target: Gal(b1-4)GlcNAc(b1-2)Man(a1-3)[GlcNAc(b1-4)][Gal(b1-4)GlcNAc(b1-2)Man(a1-6)]Man(b1-4)GlcNAc(b1-4)GlcNAc
# How it was run: as §1
# [16] = molecular target: Gal(b1-4)GlcNAc(b1-3)Gal(b1-4)GlcNAc(b1-3)Gal(b1-4)GlcNAc(b1-3)Gal(b1-4)GlcNAc(b1-3)Gal(b1-4)GlcNAc(b1-2)[Gal(b1-4)GlcNAc(b1-3)Gal(b1-4)GlcNAc(b1-3)Gal(b1-4)GlcNAc(b1-3)Gal(b1-4)GlcNAc(b1-3)Gal(b1-4)GlcNAc(b1-6)]Man(a1-6)[Gal(b1-4)GlcNAc(b1-3)Gal(b1-4)GlcNAc(b1-3)Gal(b1-4)GlcNAc(b1-3)Gal(b1-4)GlcNAc(b1-3)Gal(b1-4)GlcNAc(b1-2)Man(a1-3)]Man(b1-4)GlcNAc(b1-4)[Fuc(a1-6)]GlcNAc
# How it was run: as §1
# [17] = molecular target: Gal(b1-4)GlcNAc(b1-3)Gal(b1-4)GlcNAc(b1-6)[Gal(b1-3)]GalNAc
# How it was run: as §1
# Gal3S4S(b1-4)GlcNAc = molecular target: Gal3S4S(b1-4)GlcNAc
# How it was run: as §1
# Gal3S6S(b1-4)GlcNAc = molecular target: Gal3S6S(b1-4)GlcNAc
# How it was run: as §1
# Gal4S(b1-4)GlcNAc = molecular target: Gal4S(b1-4)GlcNAc
# How it was run: as §1
# [18] = molecular target: GalNAc3S(b1-4)[Fuc(a1-3)]GlcNAc
# How it was run: as §1
# [19] = molecular target: GlcNAc(b1-2)[GlcNAc(b1-4)]Man(a1-3)[GlcNAc(b1-2)Man(a1-6)]Man(b1-4)GlcNAc(b1-4)GlcNAc
# How it was run: as §1
# [20] = molecular target: GlcNAc(b1-2)[GlcNAc(b1-4)]Man(a1-3)[GlcNAc(b1-4)][GlcNAc(b1-2)Man(a1-6)]Man(b1-4)GlcNAc(b1-4)GlcNAc
# How it was run: as §1
# [21] = molecular target: GlcNAc(b1-2)[GlcNAc(b1-4)]Man(a1-3)[GlcNAc(b1-4)][GlcNAc(b1-2)[GlcNAc(b1-6)]Man(a1-6)]Man(b1-4)GlcNAc(b1-4)GlcNAc
# How it was run: as §1
# [22] = molecular target: GlcNAc(b1-2)[GlcNAc(b1-4)]Man(a1-3)[GlcNAc(b1-4)][GlcNAc(b1-2)[GlcNAc(b1-6)]Man(a1-6)]Man(b1-4)GlcNAc(b1-4)[Fuc(a1-6)]GlcNAc
# How it was run: as §1
# [23] = molecular target: GlcNAc(b1-3)Gal(b1-4)GlcNAc(b1-2)[GlcNAc(b1-3)Gal(b1-4)GlcNAc(b1-6)]Man(a1-6)[GlcNAc(b1-3)Gal(b1-4)GlcNAc(b1-2)Man(a1-3)]Man(b1-4)GlcNAc(b1-4)GlcNAc
# How it was run: as §1
binder,measurement,setting,value
B1,glycan array binding signal (z-score),[1],-0.119
same,glycan array binding signal (z-score),[2],-0.348
same,glycan array binding signal (z-score),Fuc(a1-2)Gal(b1-4)Glc,-0.082
same,glycan array binding signal (z-score),[3],-0.049
same,glycan array binding signal (z-score),Fuc(a1-2)[Gal(a1-3)]Gal,1.34
same,glycan array binding signal (z-score),[4],-0.387
same,glycan array binding signal (z-score),[5],-0.255
same,glycan array binding signal (z-score),[6],-0.246
same,glycan array binding signal (z-score),[7],-0.238
same,glycan array binding signal (z-score),[8],1.02
same,glycan array binding signal (z-score),Fuc(a1-4)GlcNAc,6.02
same,glycan array binding signal (z-score),Gal(a1-3)Gal(b1-4)GlcNAc,-0.463
same,glycan array binding signal (z-score),[9],3.56
same,glycan array binding signal (z-score),[10],-0.359
same,glycan array binding signal (z-score),[11],-0.174
same,glycan array binding signal (z-score),[12],0.35
same,glycan array binding signal (z-score),[13],-0.01
same,glycan array binding signal (z-score),[14],0.229
same,glycan array binding signal (z-score),[15],-0.382
same,glycan array binding signal (z-score),[16],1.02
same,glycan array binding signal (z-score),[17],0.317
same,glycan array binding signal (z-score),Gal3S4S(b1-4)GlcNAc,-0.075
same,glycan array binding signal (z-score),Gal3S6S(b1-4)GlcNAc,0.506
same,glycan array binding signal (z-score),Gal4S(b1-4)GlcNAc,0.045
same,glycan array binding signal (z-score),[18],0.563
same,glycan array binding signal (z-score),[19],16.1
same,glycan array binding signal (z-score),[20],8.43
same,glycan array binding signal (z-score),[21],12.1
same,glycan array binding signal (z-score),[22],2.04
same,glycan array binding signal (z-score),[23],0.455
